Assay results published in the supplement of paper PMC10849652.
The full data set covers some 7,900 targets. This sample favours those with a hit. About 0.6% of all pairs of compound and target were hits. Values without a mark were called inactive.

Assays:
Experiment in all cases: log2 fold change, soluble protein after heating vs DMSO (PISA); higher = thermal stabilisation; K562 cells, 10 uM, 30 min; active = over 0.2 and 3.5 SD of the protein, either way, in both replicates (recomputed)
[1] = compound: CC1=C(C=C(C=C1)NC(=O)C2=CC(=CC=C2)C(C)(C)C#N)NC3=CC4=C(C=C3)N=CN(C4=O)C
In short: (§1)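 Aliquots of K562 cells (2×10^6 cells/mL) treated with 10 μM compound for 30 min were heated for 3 min over 48°C-58°C. After pooling and extraction in PBS with 0.5% NP-40 at 4°C, soluble protein from a 21,000xg, 90 min spin was quantified by TMTpro 16plex LC-MS/MS with channel sums equalised. Thermal stability is expressed against control samples, from duplicates, as a log2 fold change.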

[2] = compound: CC1=C(C=C(C=C1)NC(=O)C2=CC(=CC=C2)N(C)C)NC(=O)C3=CC=C(C=C3)O
In short: as §1

[3] = compound: CC1=CC=C(C=C1)SC2=C3C=C(SC3=CN=C2)C(=O)N
In short: as §1

[4] = compound: CC1=NC(=CC=C1)C2=C(N=C(N2)C(C)(C)C)C3=CC4=NC=CN=C4C=C3
In short: as §1

Nexturastat A = compound: CCCCN(Cc1ccc(C(=O)NO)cc1)C(=O)Nc1ccccc1 [Nexturastat A]
In short: as §1

vemurafenib = compound: CCCS(=O)(=O)Nc1ccc(F)c(C(=O)c2c[nH]c3ncc(-c4ccc(Cl)cc4)cc23)c1F [vemurafenib]
In short: as §1

[5] = compound: CCCS(=O)(=O)Nc1ccc(F)c(C(=O)c2c[nH]c3ncc(Cl)cc23)c1F
In short: as §1

[6] = compound: CCCc1cc(C)[nH]c(=O)c1CNC(=O)c1cc(-c2ccnc(N3CCN(C)CC3)c2)cc2c1cnn2C(C)C
In short: as §1

givinostat = compound: CCN(CC)Cc1ccc2cc(COC(=O)Nc3ccc(C(=O)NO)cc3)ccc2c1 [givinostat]
In short: as §1

barasertib = compound: CCN(CCCOc1ccc2c(Nc3cc(CC(=O)Nc4cccc(F)c4)[nH]n3)ncnc2c1)CCOP(=O)(O)O [barasertib]
In short: as §1

[7] = compound: CC[C@@H]1C(=O)N(C)c2cnc(Nc3ccc(C(=O)NC4CCN(C)CC4)cc3OC)nc2N1C1CCCC1
In short: as §1

volasertib = compound: CC[C@@H]1C(=O)N(C)c2cnc(Nc3ccc(C(=O)N[C@H]4CC[C@H](N5CCN(CC6CC6)CC5)CC4)cc3OC)nc2N1C(C)C [volasertib]
In short: as §1

[8] = compound: CC[C@H](C)N1C=C(C2=C(C=C(C=C21)C3=CN=C(C=C3)N4CCNCC4)C(=O)NCC5=C(C=C(NC5=O)C)C)C
In short: as §1

epoxomicin = compound: CC[C@H](C)[C@@H](C(=O)N[C@@H]([C@@H](C)O)C(=O)N[C@@H](CC(C)C)C(=O)[C@]1(CO1)C)NC(=O)[C@H]([C@@H](C)CC)N(C)C(=O)C [epoxomicin]
In short: as §1

[9] = compound: CCn1c(C(=O)N(C2CC2)C2CC2)cc2c3c(ncn3C)c(Nc3cc(C)n(C)n3)nc21
In short: as §1

[10] = compound: CCn1cc(-c2ccnc3[nH]c(-c4cccc(CN(C)C)c4)cc23)c(-c2ccc(NC(=O)N(C)C)cc2)n1
In short: as §1

[11] = compound: CN(C)CC(=O)Nc1ccc2[nH]c(=O)c3ccccc3c2c1
In short: as §1

rosiglitazone = compound: CN(CCOC1=CC=C(C=C1)C[C@H]2C(=O)NC(=O)S2)C3=CC=CC=N3 (racemic) [rosiglitazone]
In short: as §1

[12] = compound: CN1C2=C(C3=C1C(=O)N(N=C3)CC4=CC(=CC=C4)N)SC(=C2)S(=O)C
In short: as §1

[13] = compound: CN1CCC(CNc2ccc3ncc(-c4cccc(OC(F)(F)F)c4)n3n2)CC1
In short: as §1

Sequence of UniProt Q969X6 (Q969X6 whole entry, looked up): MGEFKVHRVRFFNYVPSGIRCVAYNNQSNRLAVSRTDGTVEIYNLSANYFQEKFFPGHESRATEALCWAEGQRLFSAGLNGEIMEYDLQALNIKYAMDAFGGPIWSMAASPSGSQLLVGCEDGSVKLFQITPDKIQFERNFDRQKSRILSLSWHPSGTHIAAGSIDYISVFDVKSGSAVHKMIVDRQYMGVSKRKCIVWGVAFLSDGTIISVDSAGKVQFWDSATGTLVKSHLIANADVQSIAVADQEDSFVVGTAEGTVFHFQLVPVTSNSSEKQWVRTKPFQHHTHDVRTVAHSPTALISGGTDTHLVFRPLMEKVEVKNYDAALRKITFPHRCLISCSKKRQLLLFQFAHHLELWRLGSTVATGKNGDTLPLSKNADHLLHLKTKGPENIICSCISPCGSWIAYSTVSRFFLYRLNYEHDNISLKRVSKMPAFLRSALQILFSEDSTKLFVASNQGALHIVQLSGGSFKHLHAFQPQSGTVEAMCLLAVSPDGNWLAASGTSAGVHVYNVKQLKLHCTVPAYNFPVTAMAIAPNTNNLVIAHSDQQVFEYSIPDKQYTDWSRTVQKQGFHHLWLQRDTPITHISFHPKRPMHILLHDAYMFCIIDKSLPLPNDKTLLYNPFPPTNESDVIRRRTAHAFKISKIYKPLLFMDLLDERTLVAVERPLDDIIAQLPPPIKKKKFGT
Sequence of UniProt Q92973 (Q92973 whole entry, looked up): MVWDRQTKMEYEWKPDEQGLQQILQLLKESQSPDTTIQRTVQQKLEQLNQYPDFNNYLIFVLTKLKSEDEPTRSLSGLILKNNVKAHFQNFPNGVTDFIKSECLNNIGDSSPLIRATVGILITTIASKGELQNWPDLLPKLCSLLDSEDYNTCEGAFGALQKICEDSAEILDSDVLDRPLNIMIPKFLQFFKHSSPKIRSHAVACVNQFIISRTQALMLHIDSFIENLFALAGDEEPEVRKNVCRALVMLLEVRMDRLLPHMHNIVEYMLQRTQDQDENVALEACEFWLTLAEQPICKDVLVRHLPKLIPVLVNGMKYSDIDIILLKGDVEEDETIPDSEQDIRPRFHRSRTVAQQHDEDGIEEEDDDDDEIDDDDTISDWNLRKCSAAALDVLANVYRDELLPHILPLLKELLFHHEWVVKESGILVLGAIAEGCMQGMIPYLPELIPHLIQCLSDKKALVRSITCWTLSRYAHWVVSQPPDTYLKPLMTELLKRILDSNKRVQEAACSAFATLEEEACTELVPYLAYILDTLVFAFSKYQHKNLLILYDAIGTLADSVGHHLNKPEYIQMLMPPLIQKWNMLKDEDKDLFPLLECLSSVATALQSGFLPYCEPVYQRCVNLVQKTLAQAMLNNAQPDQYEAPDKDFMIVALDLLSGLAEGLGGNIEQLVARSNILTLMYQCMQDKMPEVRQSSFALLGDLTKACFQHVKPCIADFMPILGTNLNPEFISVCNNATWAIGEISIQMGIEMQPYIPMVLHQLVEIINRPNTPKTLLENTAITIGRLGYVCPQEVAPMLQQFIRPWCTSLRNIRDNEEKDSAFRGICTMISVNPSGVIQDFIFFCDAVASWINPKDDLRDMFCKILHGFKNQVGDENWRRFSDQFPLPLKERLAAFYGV
Sequence of UniProt Q9Y4E6 (Q9Y4E6 whole entry, looked up): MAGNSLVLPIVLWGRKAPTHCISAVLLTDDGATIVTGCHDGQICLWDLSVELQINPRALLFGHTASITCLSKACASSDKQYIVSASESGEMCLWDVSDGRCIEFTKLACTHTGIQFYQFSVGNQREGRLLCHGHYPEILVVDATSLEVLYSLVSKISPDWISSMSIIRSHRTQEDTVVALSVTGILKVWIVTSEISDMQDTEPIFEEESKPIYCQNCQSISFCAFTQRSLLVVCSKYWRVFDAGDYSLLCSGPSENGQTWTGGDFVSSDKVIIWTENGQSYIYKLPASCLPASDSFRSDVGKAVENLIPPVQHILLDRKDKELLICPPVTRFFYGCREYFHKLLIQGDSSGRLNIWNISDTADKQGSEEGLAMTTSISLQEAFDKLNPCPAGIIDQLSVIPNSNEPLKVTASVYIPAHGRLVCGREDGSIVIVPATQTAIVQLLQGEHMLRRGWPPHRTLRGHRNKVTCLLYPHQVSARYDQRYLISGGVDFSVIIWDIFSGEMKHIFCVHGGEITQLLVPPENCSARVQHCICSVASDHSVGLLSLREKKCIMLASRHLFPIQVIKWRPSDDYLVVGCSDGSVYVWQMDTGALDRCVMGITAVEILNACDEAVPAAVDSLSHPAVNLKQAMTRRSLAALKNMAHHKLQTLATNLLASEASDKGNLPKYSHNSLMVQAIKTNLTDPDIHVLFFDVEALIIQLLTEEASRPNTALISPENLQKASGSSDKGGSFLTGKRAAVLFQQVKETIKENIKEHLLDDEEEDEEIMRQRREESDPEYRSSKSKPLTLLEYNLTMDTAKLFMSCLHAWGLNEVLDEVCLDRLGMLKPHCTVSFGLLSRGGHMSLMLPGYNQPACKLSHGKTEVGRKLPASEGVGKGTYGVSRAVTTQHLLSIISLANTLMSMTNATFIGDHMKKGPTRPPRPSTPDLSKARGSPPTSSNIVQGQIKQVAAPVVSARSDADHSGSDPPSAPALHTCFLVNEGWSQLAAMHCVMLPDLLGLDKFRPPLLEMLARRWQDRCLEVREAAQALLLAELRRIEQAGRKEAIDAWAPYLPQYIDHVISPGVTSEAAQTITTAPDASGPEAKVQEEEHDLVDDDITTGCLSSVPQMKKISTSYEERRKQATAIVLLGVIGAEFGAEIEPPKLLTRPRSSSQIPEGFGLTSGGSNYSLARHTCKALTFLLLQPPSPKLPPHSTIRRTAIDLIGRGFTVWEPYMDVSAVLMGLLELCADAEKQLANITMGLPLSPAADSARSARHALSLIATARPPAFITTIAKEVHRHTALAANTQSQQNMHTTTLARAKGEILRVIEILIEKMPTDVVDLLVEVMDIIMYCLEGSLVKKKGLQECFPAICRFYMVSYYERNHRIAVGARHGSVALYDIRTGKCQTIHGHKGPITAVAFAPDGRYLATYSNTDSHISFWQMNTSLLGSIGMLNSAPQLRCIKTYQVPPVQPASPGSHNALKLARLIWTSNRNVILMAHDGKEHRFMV
Sequence of UniProt A5PLN9 (A5PLN9 whole entry, looked up): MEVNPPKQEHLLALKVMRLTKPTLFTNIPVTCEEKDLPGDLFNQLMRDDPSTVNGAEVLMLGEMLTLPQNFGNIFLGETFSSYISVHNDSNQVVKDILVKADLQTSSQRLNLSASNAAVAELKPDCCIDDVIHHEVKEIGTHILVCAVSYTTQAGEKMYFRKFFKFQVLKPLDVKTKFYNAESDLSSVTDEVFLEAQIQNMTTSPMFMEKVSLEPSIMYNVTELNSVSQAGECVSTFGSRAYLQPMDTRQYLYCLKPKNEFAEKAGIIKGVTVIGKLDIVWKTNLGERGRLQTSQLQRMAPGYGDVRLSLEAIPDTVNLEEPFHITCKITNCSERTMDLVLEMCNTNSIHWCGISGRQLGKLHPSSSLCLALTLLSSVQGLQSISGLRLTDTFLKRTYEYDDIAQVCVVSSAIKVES
Sequence of UniProt Q99986 (Q99986 whole entry, looked up): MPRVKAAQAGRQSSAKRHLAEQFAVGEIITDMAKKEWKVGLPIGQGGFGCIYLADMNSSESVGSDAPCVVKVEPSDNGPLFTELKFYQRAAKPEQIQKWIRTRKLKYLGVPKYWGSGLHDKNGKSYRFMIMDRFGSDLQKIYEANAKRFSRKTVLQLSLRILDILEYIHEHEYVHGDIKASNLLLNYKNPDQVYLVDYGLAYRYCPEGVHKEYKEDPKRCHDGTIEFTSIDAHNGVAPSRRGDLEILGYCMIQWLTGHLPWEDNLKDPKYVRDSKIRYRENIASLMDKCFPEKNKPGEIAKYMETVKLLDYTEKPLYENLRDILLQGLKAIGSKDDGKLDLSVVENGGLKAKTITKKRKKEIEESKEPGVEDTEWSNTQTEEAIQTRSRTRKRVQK
Sequence of UniProt Q7Z6J8 (Q7Z6J8 whole entry, looked up): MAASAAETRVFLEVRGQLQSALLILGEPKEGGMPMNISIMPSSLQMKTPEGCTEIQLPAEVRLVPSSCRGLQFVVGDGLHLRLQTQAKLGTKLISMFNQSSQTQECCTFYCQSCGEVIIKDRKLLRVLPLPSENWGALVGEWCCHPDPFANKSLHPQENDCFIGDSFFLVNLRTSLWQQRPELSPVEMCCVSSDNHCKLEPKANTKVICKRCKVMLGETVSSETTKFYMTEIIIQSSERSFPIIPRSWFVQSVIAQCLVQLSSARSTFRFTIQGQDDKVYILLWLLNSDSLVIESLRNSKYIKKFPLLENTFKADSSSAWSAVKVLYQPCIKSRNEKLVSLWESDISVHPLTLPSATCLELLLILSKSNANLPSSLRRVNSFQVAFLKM
Sequence of UniProt Q15061 (Q15061 whole entry, looked up): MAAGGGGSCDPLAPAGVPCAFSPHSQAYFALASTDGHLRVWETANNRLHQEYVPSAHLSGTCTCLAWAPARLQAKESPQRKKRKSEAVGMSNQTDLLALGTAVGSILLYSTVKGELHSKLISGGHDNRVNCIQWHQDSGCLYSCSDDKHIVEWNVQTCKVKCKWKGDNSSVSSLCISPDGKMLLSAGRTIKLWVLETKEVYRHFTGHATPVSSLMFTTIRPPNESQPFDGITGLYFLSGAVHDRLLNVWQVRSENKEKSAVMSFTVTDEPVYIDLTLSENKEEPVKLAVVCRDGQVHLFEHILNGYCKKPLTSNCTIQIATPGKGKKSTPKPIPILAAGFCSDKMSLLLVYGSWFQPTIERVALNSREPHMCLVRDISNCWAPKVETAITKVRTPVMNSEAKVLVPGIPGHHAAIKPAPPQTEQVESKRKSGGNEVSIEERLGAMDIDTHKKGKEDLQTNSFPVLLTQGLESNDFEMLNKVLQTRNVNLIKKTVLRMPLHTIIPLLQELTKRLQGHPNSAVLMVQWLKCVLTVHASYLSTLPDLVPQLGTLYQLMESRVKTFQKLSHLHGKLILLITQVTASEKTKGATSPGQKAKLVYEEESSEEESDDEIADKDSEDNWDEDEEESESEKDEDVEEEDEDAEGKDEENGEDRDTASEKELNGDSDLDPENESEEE

Target | log2 fold change [1] | log2 fold change [2] | log2 fold change [3] | log2 fold change [4] | log2 fold change (Nexturastat A) | log2 fold change (vemurafenib) | log2 fold change [5] | log2 fold change [6] | log2 fold change (givinostat) | log2 fold change (barasertib) | log2 fold change [7] | log2 fold change (volasertib) | log2 fold change [8] | log2 fold change (epoxomicin) | log2 fold change [9] | log2 fold change [10] | log2 fold change [11] | log2 fold change (rosiglitazone) | log2 fold change [12] | log2 fold change [13]
WDCP (UniProt Q9H6R7) | 0.003 | 0.013 | -0.103 | -0.023 | 0.061 | -0.087 | 0.025 | -0.004 | 0.116 | -0.06 | -0.196 | -0.477 (active) | 0.102 | 0.127 | -0.062 | 0.071 | 0.057 | 0.047 | 0.124 | -0.019
VPS50 (UniProt Q96JG6) | -0.007 | -0.076 | 0.054 | 0.054 | -0.052 | 0.077 | 0.066 | 0.09 | 0.014 | 0.059 | -0.168 | -0.415 (active) | 0.08 | 0.009 | -0.037 | -0.026 | 0.009 | 0.008 | 0.036 | -0.101
TMEM223 (UniProt A0PJW6) | 0.034 | -0.001 | -0.026 | 0.058 | -0.13 | 0.084 | 0.055 | -0.128 | 0.002 | 0.041 | -0.004 | 0.043 | 0.035 | -0.01 | -0.009 | 0.022 | -0.015 | 0.032 | -0.022 | -0.271 (active)
TRAPPC13 isoform 5 (UniProt A5PLN9) | 0.022 | 0.008 | 0.006 | 0.043 | 0.024 | 0.074 | 0.113 | 0.095 | 0.025 | 0.002 | -0.055 | -0.34 | 0.044 | -0.014 | -0.072 | -0.068 | 0.078 | 0.087 | 0.042 | -0.187
VPS52 (UniProt Q8N1B4) | -0.071 | -0.001 | -0.009 | 0.005 | 0.079 | 0.023 | 0.006 | 0.048 | -0.004 | 0.054 | -0.107 | -0.383 (active) | 0.153 | 0.092 | 0.012 | 0.006 | -0.021 | 0.094 | 0.037 | -0.027
UTP4 (UniProt Q969X6) | -0.036 | 0.029 | 0.009 | -0.007 | -0.06 | -0.028 | -0.021 | -0.019 | -0.033 | -0.005 | 0.032 | 0.006 | -0.017 | -0.02 | 0.001 | 0.043 | -0.036 | -0.006 | -0.061 | 0.233 (active)
WDR7 (UniProt Q9Y4E6) | -0.029 | -0.008 | -0.016 | -0.025 | -0.216 | 0.091 | 0.083 | 0.202 | 0.067 | 0.03 | -0.09 | -0.415 (active) | 0.027 | -0.007 | -0.085 | -0.007 | 0.279 | 0.082 | 0.034 | -0.199
TNPO2 (UniProt O14787) | 0.052 | -0.01 | 0.073 | 0.015 | 0.021 | 0.061 | 0.11 | 0.007 | 0.083 | 0.054 | -0.176 | -0.36 (active) | 0.106 | 0.029 | -0.031 | -0.027 | 0.111 | 0.068 | 0.016 | 0.06
UBE3D (UniProt Q7Z6J8) | -0.036 | 0.036 | -0.049 | 0.01 | -0.016 | 0.014 | 0.04 | 0.006 | -0.075 | 0.018 | -0.033 | -0.053 | 0.012 | 0.031 | 0.063 | -0.023 | -0.004 | 0.003 | -0.051 | -0.016
UBAP1 isoform 4 (UniProt Q9NZ09) | 0.082 | -0.002 | 0.135 | -0.015 | -0.049 | 0.005 | 0.159 | 0.018 | 0.13 | 0.033 | -0.012 | -0.545 (active) | 0 | 0.092 | -0.037 | 0.006 | -0.034 | 0.022 | 0.023 | -0.089
USP7 (UniProt Q93009) | 0.054 | -0.046 | 0.007 | 0.012 | 0.015 | 0.036 | 0.068 | 0 | 0.083 | 0.073 | -0.045 | -0.215 | 0.101 | 0.02 | -0.12 | -0.164 | 0.097 | 0.116 | -0.005 | -0.351 (active)
TNNC2 (UniProt P02585) | -0.064 | 0.037 | 0.002 | -0.024 | -0.011 | 0 | -0.016 | -0.045 | -0.037 | -0.004 | 0.042 | 0.07 | -0.031 | -0.037 | 0.016 | 0.04 | -0.006 | 0.006 | -0.053 | -0.015
TNPO1 (UniProt Q92973) | 0.041 | 0 | 0.037 | 0 | -0.017 | 0.015 | 0.064 | -0.009 | 0.015 | -0.005 | -0.182 | -0.379 (active) | 0.046 | -0.016 | 0.021 | -0.025 | 0.018 | 0.012 | -0.019 | -0.055
VRK1 (UniProt Q99986) | -0.089 | -0.121 | 0.096 | 0.063 | -0.085 | 0.122 | 0.072 | 0.108 | 0.046 | 0.075 | -0.184 | -0.159 | 0.102 | 0.169 | -0.107 | -0.06 | 0.135 | 0.105 | -0.028 | -0.03
WDR43 (UniProt Q15061) | -0.015 | 0.018 | 0.009 | -0.001 | -0.097 | -0.027 | 0.012 | -0.061 | -0.007 | -0.033 | 0.029 | -0.029 | -0.04 | -0.026 | 0 | 0.036 | 0.004 | -0.025 | -0.04 | 0.192
TRAPPC2L (UniProt Q9UL33) | 0 | -0.135 | 0.133 | 0.045 | 0.003 | 0.076 | 0.11 | 0.055 | -0.123 | 0.05 | -0.109 | -0.065 | 0.008 | 0.06 | -0.076 | -0.042 | 0.128 | 0.053 | 0.007 | 0.001
